# Screening results from PubChem.
# LASV entry inh: blocks Lassa virus binding or cell entry; Lassa virus pseudotyped entry inhibition, cell-based qHTS; actives 4.1% (n = 18,000); Potency, µM (titrated, usually from 49.2 µM), actives largely listed as inhibitors; AID 720533
# Marburg entry: Marburg virus entry inhibition | actives 6.5% (n = 18,000) | AID 720532 | Potency, µM (series often up to 49.2 µM), hits mostly inhibitors | Marburg virus pseudotype entry/binding inhibition, cell-based
# A number is an active result; 0 = inactive; ? = inconclusive; ! = a repeat was not active; [ ] = another dose, or the depositor's remark. Rows were chosen to be rich in hits. Some 8% of all compounds tested hit in one or more screens of this group. The call rests on the fitted dose curve; tested in HEK293 cells.
SMILES,LASV entry inh,Marburg entry
CC1(C)[C@@H](O)CC[C@]2(C)C3C(=O)C=C4C5C[C@@](C)(C(=O)O)CC[C@]5(C)CC[C@@]4(C)[C@]3(C)CC[C@@H]12 (stereo partly specified),0,0
Cc1ccc(Sc2cncc3sc(C(N)=O)cc23)cc1,0,0
Cn1c2ccccc2c2c3c(c4c5ccccc5n(CCC#N)c4c21)CNC3=O,11µM,?
CC1(C2CCN(Cc3c[nH]c4ccccc34)CC2)NC(=O)N(CCN2CCOCC2)C1=O (stereo unspecified),0,0
COC(=O)c1ccccc1-c1cc(C)cc2c1OC(CNC(=O)c1cnc(C)cn1)C2 (stereo unspecified),0,0
CC(=O)NC1CCSC1=O (stereo unspecified),0,0
COC(=O)C(C(C)=O)[C@@H](NC(=O)OC(C)(C)C)c1ccccc1 (stereo partly specified),0[8.59 µM],0[8.59 µM]
CC(=O)OC1C[C@@]2(C)C(c3ccoc3)OC(=O)C3O[C@@]32[C@]2(C)C(OC(C)=O)CC3C(C)(C)C(OC(C)=O)CC(OC(C)=O)[C@@]3(C)C12 (stereo partly specified),0,0
C[C@H]1O[C@@H](O[C@H]2CC[C@@]3(C)[C@H](CC[C@@H]4[C@@H]3C[C@@H](O)[C@]3(C)[C@@H](C5=CC(=O)OC5)CC[C@]43O)C2)C[C@H](O)[C@@H]1O[C@H]1C[C@H](O)[C@H](O[C@H]2C[C@H](O)[C@H](O[C@@H]3O[C@H](CO)[C@@H](O)[C@H](O)[C@H]3O)[C@@H](C)O2)[C@@H](C)O1,0.355µM,0.282µM
COc1cc(CN2CCOc3ccc(CN4CCC(O)(c5cccnc5)CC4)cc3C2)cc(OC)c1,0,11µM
CC(C)(C)NCC(O)COc1ccc(NC(=O)NC2CCCCC2)cc1 (stereo unspecified),0,0
CN(CCc1ccc(Cl)c(Cl)c1)CCN1CCCC1,32µM,8.9µM
Cc1ccccc1,0,0
O=S1(=O)N[C@H](Cc2ccccc2)COc2cc(F)ccc21,0,0
CC1(COc2ccc(CC3SC(=O)NC3=O)cc2)CCCCC1 (stereo unspecified),0,0
Cc1nc2ccccc2nc1CN1CCOc2ccc(C3(O)CCN(c4ccccc4F)CC3)cc2C1,?,0
COc1cc2ncnc(Nc3cccc(Br)c3)c2cc1OC,0,0
O=C(CCl)c1ccc(Cl)cc1Cl,13µM,8.9µM
COC(=O)N[C@H](CC(C)=O)c1cccs1,0[8.59 µM],0[8.59 µM]
C=CCOc1ccccc1OCC(O)CNC(C)C (stereo unspecified),0,0
CC(C)c1c(C(=O)N(C)CC2CCCN(C)C2)cnn1-c1nccc(-c2cccs2)n1 (stereo unspecified),0,0
N#CC(C#N)=Cc1ccc([N+](=O)[O-])c(O)c1,?,15.8µM!
Cc1ncc2c(c1CNS(=O)(=O)N(C)C)CCN(C(=O)/C=C/c1ccccc1F)C2,0,0
CN1CCC(=C2c3ccccc3Sc3ccccc32)CC1,?,4µM
O=C(c1ccc(F)cc1)C1CCN(CCn2c(=O)[nH]c3ccccc3c2=O)CC1,0,?
